“And” between values parts separate entries of the source, which are not always exact repeats. Equal entries are not always repeated. About 2,000 (36%) of roughly 5,500 compounds were called active. Inconclusive results (about 18%) are left out. Cut-off read from the data, not from the text of the source: active = normalized growth mostly below about 0.91 (no sharp cut-off); inconclusive = no clear call, values can overlap the other calls; inactive = mostly above about 0.92. This is one part of the list.
Assay: chemical genetic growth profiling, strain panel (AID 1159580);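 note: tested at 20 µM; growth read once vehicle control cultures reached saturation at 30 °C; 1 = growth at the plate median or of vehicle wells; lower values mean less growth of the strain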
Conditions: growth OD
[1] = S. cerevisiae deletion strains, locus YBR021W, strain FUR4, active compounds read low
[2] = S. cerevisiae deletion strains, locus YBR229C, strain ROT2, active compounds read low
[3] = S. cerevisiae deletion strains, locus YCL029C, strain bik1, active compounds read low
[4] = S. cerevisiae deletion strains, locus YDL035C, strain GPR1, active compounds read low
[5] = S. cerevisiae deletion strains, locus YDL074C, strain BRE1, active compounds read low
[6] = S. cerevisiae deletion strains, locus YDL101C, strain DUN1, active compounds read low
[7] = S. cerevisiae deletion strains, locus YDL185W, strain tfp1, active compounds read low
[8] = S. cerevisiae deletion strains, locus YDL192W, strain arf1, active compounds read low
[9] = S. cerevisiae deletion strains, locus YDR101C, strain arx1, active compounds read low
[10] = S. cerevisiae deletion strains, locus YDR162C, strain NBP2, active compounds read low
[11] = S. cerevisiae deletion strains, locus YDR318W, strain mcm21, active compounds read low
[12] = S. cerevisiae deletion strains, locus YDR388W, active compounds read low
[13] = S. cerevisiae deletion strains, locus YDR502C, strain sam2, active compounds read low
[14] = S. cerevisiae deletion strains, locus YEL061C, strain CIN8, active compounds read low
[15] = S. cerevisiae deletion strains, locus YER110C, active compounds read low
[16] = S. cerevisiae deletion strains, locus YER155C, strain BEM2, active compounds read low
[17] = S. cerevisiae deletion strains, locus YER167W, strain BCK2, active compounds read low
[18] = S. cerevisiae deletion strains, locus YGL078C, strain dbp3, active compounds read low
[19] = S. cerevisiae deletion strains, locus YGL086W, strain mad1, active compounds read low
[20] = S. cerevisiae deletion strains, locus YGL248W, strain PDE1, active compounds read low
[21] = S. cerevisiae deletion strains, locus YGR078C, strain PAC10, active compounds read low
[22] = S. cerevisiae deletion strains, locus YGR135W, strain pre9, active compounds read low
[23] = S. cerevisiae deletion strains, locus YGR229C, strain SMI1, active compounds read low
[24] = S. cerevisiae deletion strains, locus YGR252W, strain gcn5, active compounds read low
[25] = S. cerevisiae deletion strains, locus YHR030C, strain SLT2, active compounds read low
[26] = S. cerevisiae deletion strains, locus YHR079C, strain IRE1 (second series), active compounds read low
[27] = S. cerevisiae deletion strains, locus YHR094C, strain hxt1, active compounds read low
[28] = S. cerevisiae deletion strains, locus YHR129C, strain ARP1, active compounds read low
[29] = S. cerevisiae deletion strains, locus YHR200W, strain rpn10, active compounds read low
[30] = S. cerevisiae deletion strains, locus YIL066C, strain RNR3, active compounds read low
[31] = S. cerevisiae deletion strains, locus YIL073C, strain SPO22, active compounds read low
[32] = S. cerevisiae deletion strains, locus YIL125W, strain kgd1, active compounds read low
[33] = S. cerevisiae deletion strains, locus YIR030C, strain dcg1, active compounds read low
[34] = S. cerevisiae deletion strains, locus YJL095W, strain BCK1, active compounds read low
[35] = S. cerevisiae deletion strains, locus YJL134W, strain LCB3, active compounds read low
[36] = S. cerevisiae deletion strains, locus YJL168C, strain set2, active compounds read low
[37] = S. cerevisiae deletion strains, locus YJL187C, strain SWE1 (second series), active compounds read low
[38] = S. cerevisiae deletion strains, locus YJR043C, strain POL32, active compounds read low
[39] = S. cerevisiae deletion strains, locus YKL009W, strain mrt4, active compounds read low
[40] = S. cerevisiae deletion strains, locus YKL068W, active compounds read low
[41] = S. cerevisiae deletion strains, locus YKL085W, strain MDH1 (second series), active compounds read low
[42] = S. cerevisiae deletion strains, locus YKL085W, strain MDH1, active compounds read low
[43] = S. cerevisiae deletion strains, locus YKR001C, strain vps1, active compounds read low
[44] = S. cerevisiae deletion strains, locus YLR039C, strain RIC1, active compounds read low
[45] = S. cerevisiae deletion strains, locus YLR058C, strain SHM2, active compounds read low
[46] = S. cerevisiae deletion strains, locus YLR102C, strain apc9, active compounds read low
[47] = S. cerevisiae deletion strains, locus YLR268W, strain sec22, active compounds read low
[48] = S. cerevisiae deletion strains, locus YLR330W, strain CHS5, active compounds read low
[49] = S. cerevisiae deletion strains, locus YLR371W, strain rom2, active compounds read low
[50] = S. cerevisiae deletion strains, locus YLR418C, strain cdc73, active compounds read low
[51] = S. cerevisiae deletion strains, locus YML016C, strain PPZ1, active compounds read low
[52] = S. cerevisiae deletion strains, locus YML032C, strain rad52, active compounds read low
[53] = S. cerevisiae deletion strains, locus YML124C, strain tub3, active compounds read low
[54] = S. cerevisiae deletion strains, locus YMR078C, strain ctf18, active compounds read low
[55] = S. cerevisiae deletion strains, locus YMR223W, strain ubp8, active compounds read low
[56] = S. cerevisiae deletion strains, locus YMR307W, strain GAS1, active compounds read low
[57] = S. cerevisiae deletion strains, locus YNL067W, strain RPL9B, active compounds read low
[58] = S. cerevisiae deletion strains, locus YNL153C, strain GIM3, active compounds read low
[59] = S. cerevisiae deletion strains, locus YNL233W, strain BNI4, active compounds read low
[60] = S. cerevisiae deletion strains, locus YNL250W, strain rad50, active compounds read low
[61] = S. cerevisiae deletion strains, locus YNL271C, strain bni1, active compounds read low
[62] = S. cerevisiae deletion strains, locus YNL298W, strain CLA4, active compounds read low
[63] = S. cerevisiae deletion strains, locus YNL307C, strain MCK1, active compounds read low
[64] = S. cerevisiae deletion strains, locus YNR052C, strain pop2, active compounds read low
[65] = S. cerevisiae deletion strains, locus YOL012C, strain htz1
[66] = S. cerevisiae deletion strains, locus YOL147C, strain pex11, active compounds read low
[67] = S. cerevisiae deletion strains, locus YOR061W, strain CKA2, active compounds read low
[68] = S. cerevisiae deletion strains, locus YOR069W, strain VPS5, active compounds read low
[69] = S. cerevisiae deletion strains, locus YOR136W, strain idh2, active compounds read low
[70] = S. cerevisiae deletion strains, locus YOR144C, strain elg1, active compounds read low
[71] = S. cerevisiae deletion strains, locus YOR184W, strain ser1, active compounds read low
[72] = S. cerevisiae deletion strains, locus YOR316C, strain cot1, active compounds read low
[73] = S. cerevisiae deletion strains, locus YPL241C, strain CIN2, active compounds read low
[74] = S. cerevisiae deletion strains, locus YPR119W, strain clb2, active compounds read low
[75] = S. cerevisiae deletion strains, locus YPR141C, strain kar3, active compounds read low
[76] = S. cerevisiae deletion strains, locus YPR163C, strain tif3, active compounds read low
[77] = S. cerevisiae deletion strains, locus YPR167C, strain met16, active compounds read low
[78] = S. cerevisiae deletion strains, strain wtn01, active compounds read low
[79] = S. cerevisiae strains, strain wild type, active compounds read low

Measured: normalized growth

Cc1cc(O)c(C=O)c2c1C(=O)Oc1c(C)c(O)c3c(c1O2)C(O)OC3=O (stereo unspecified)
inactive: [1] 1.03 | [2] 1 | [3] 0.981 | [4] 0.944 | [5] 0.956 | [6] 0.955 | [7] 0.954 | [8] 0.992 | [9] 0.994 | [10] 0.948 | [11] 0.98 | [12] 0.98 | [13] 0.974 | [14] 0.975 | [15] 0.971 | [16] 1.02 | [17] 0.993 | [18] 0.989 | [19] 0.966 | [20] 1 | [21] 0.988 | [22] 0.951 | [23] 1.03 | [24] 1.02 | [25] 0.984 and 0.994 | [26] 0.97 | S. cerevisiae deletion strains, locus YHR079C, strain IRE1, active compounds read low 0.983 | [27] 0.971 | [28] 0.963 | [29] 0.983 | [30] 0.962 | [31] 0.831 | [32] 0.974 | [33] 0.995 | [34] 1.02 and 0.991 | [35] 0.986 | [36] 0.969 | [37] 0.88 | [38] 0.973 | S. cerevisiae deletion strains, locus YJR066W, strain TOR1, active compounds read low 0.965 | [39] 0.933 | [40] 0.98 | [41] 0.974 | [42] 0.974 | [43] 1.01 | [44] 0.996 | [45] 0.937 | [46] 0.986 | S. cerevisiae deletion strains, locus YLR113W, strain HOG1, active compounds read low 0.984 | [47] 0.965 | [48] 0.99 | [49] 0.948 | [50] 0.999 | [51] 0.957 | [52] 0.995 | [53] 0.975 | [54] 0.959 | [55] 0.966 | [56] 1.14 | [57] 0.981 | [58] 0.959 | S. cerevisiae deletion strains, locus YNL183C, strain NPR1, active compounds read low 0.944 | [59] 1.03 | [60] 0.963 | [61] 0.946 | [62] 0.986 | [63] 0.978 | [64] 0.955 | [65] 0.674 | [66] 0.97 | [67] 0.963 | [68] 0.982 | [69] 0.985 | [70] 0.974 | [71] 1.01 | S. cerevisiae deletion strains, locus YOR231W, strain MKK1, active compounds read low 0.982 | [72] 0.984 | [73] 0.994 | S. cerevisiae deletion strains, locus YPL256C, strain CLN2, active compounds read low 0.928 | [74] 0.979 | [75] 0.969 | [76] 0.993 | [77] 0.983 | [78] 0.963 | [79] 0.907

Cc1cc(O)c(C)c2c1C(=O)Oc1c(C)c(O)c(C(=O)O)c(C)c1O2
inactive: S. cerevisiae deletion strains, locus YAL013W, strain DEP1, active compounds read low 0.997 | [1] 0.966 | [2] 0.993 | [3] 0.973 | [4] 0.998 | [5] 1 | [6] 0.988 | S. cerevisiae deletion strains, locus YDL134C, strain PPH21, active compounds read low 0.98 | [7] 0.989 | [8] 0.983 | [9] 0.974 | S. cerevisiae deletion strains, locus YDR150W, strain NUM1, active compounds read low 0.999 | [10] 1.02 | [11] 0.971 | [12] 0.98 | [13] 0.982 | [14] 1 | [15] 0.978 | [16] 0.991 | [17] 0.994 | [18] 0.968 | [19] 0.977 | [20] 0.989 | [21] 1.01 | [22] 1 | [23] 1.01 | [24] 0.961 | [25] 0.989 | [26] 0.982 | [27] 0.979 | [28] 0.997 | [29] 0.978 | [30] 0.988 | [31] 0.999 | [32] 0.983 | [33] 0.991 | [34] 1.01 | [35] 0.989 | [36] 0.974 | [37] 0.988 | [38] 1.01 | S. cerevisiae deletion strains, locus YJR075W, strain HOC1, active compounds read low 1.01 | [39] 0.964 | [40] 0.985 | [41] 0.992 | [42] 0.992 | S. cerevisiae deletion strains, locus YKL190W, strain CNB1, active compounds read low 1 | [43] 0.982 | [44] 1.01 | [45] 0.997 | [46] 0.988 | S. cerevisiae deletion strains, locus YLR262C, strain YPT6, active compounds read low 1 | [47] 0.99 | [48] 0.998 | S. cerevisiae deletion strains, locus YLR342W, strain FKS1 (second series), active compounds read low 0.983 | [49] 0.976 | [50] 0.974 | [51] 0.99 | [52] 0.965 | [53] 0.991 | [54] 0.973 | [55] 0.966 | S. cerevisiae deletion strains, locus YMR263W, strain SAP30, active compounds read low 1 | [56] 0.976 | [57] 1 | S. cerevisiae deletion strains, locus YNL128W, strain TEP1, active compounds read low 0.998 | [58] 1 | [59] 0.997 | [60] 0.972 | [61] 0.966 | [62] 0.967 | [63] 0.972 | S. cerevisiae deletion strains, locus YNL322C, strain KRE1, active compounds read low 1 | [64] 0.967 | S. cerevisiae deletion strains, locus YOL006C, strain TOP1, active compounds read low 0.986 | [65] 0.731 | [66] 0.988 | [67] 0.99 | [68] 0.99 | [69] 0.979 | [70] 0.985 | [71] 0.942 | [72] 0.977 | S. cerevisiae deletion strains, locus YPL055C, strain LGE1, active compounds read low 1.04 | [73] 0.972 | [74] 0.979 | [75] 0.972 | [76] 0.983 | [77] 0.985 | [78] 0.98 | [79] 1

Reference: PubChem BioAssay AID1159580 (chemical genetic matrix, 2015)
